Test results published in PubChem BioAssay (NCATS).
Results filed as inconclusive are left out. More than one record can exist for a structure, and the calls need not agree. Calls of active or inactive are those of the source. Unless noted, the call rests on the fitted dose curve; in most records, active means well fitted activation curve with a large enough effect in the main read-out, with a control signal flat (not every such curve was filed as active); inconclusive means small, poorly fitted or top-dose-only effect, or effect the other way, or a change in a side signal; inactive means flat fitted curve, though single readings scatter.

These molecules were tested against 3',5'-cyclic-AMP phosphodiesterase 4B (Homo sapiens) (UniProt Q07343) (assay: qHTS Assay for Inhibitors of PDE-IV (AID 607; further: potency means the concentration at half of the fitted maximal effect; on activation (PDE inhibition): % of control where 0% means no effect)). Details: HEK293 ACTOne CNG channel cells, membrane potential fluorescence; series mostly up to 22.9 µM; activation (PDE inhibition): at the top concentration.
Sequence of 3',5'-cyclic-AMP phosphodiesterase 4B (Homo sapiens) (Q07343 whole entry, looked up): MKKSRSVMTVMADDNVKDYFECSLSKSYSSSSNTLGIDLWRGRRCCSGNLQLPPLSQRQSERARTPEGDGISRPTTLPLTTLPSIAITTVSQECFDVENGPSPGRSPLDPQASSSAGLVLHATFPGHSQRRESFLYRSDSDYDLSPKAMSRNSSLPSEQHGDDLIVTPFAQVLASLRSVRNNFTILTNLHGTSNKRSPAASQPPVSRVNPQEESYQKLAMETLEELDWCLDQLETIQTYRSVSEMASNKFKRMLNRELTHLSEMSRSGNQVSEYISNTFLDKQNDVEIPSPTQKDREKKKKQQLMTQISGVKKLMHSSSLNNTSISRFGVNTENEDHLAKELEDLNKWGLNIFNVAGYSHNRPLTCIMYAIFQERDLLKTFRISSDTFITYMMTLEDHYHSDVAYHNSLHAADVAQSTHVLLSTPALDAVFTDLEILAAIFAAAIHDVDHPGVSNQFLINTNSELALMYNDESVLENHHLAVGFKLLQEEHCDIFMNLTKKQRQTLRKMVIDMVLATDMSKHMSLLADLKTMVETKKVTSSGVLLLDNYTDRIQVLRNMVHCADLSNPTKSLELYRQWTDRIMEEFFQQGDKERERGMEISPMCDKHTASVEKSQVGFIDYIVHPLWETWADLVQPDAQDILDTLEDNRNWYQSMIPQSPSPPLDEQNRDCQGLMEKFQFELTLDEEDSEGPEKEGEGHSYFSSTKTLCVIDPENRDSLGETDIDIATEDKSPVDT
Procedure, shortened: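 Live HEK293 cells with a modified cyclic nucleotide-gated (CNG) channel report intracellular cAMP via membrane-potential dye fluorescence (ex 535/em 590 nm). Endogenous PDE-IV was targeted. Compounds were tested at up to 22.9 uM final; RO 20-1724 100 uM served as control.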
With CCCCCCCC/C=C\CCCCCCCC(=O)NCCc1ccc(O)c(O)c1 the “activation (PDE inhibition)” value was -8.11% (inactive). With Nc1nc2ccc(Cl)cc2c2nc(-c3ccco3)nn12 the “activation (PDE inhibition)” value was -8.16% (inactive). With COc1cc(CNC(=O)CCCCCCC(C)C)ccc1O the “activation (PDE inhibition)” value was 12.3% (inactive). With CCCc1c(-c2ccc(O)cc2)nn(-c2ccc(O)cc2)c1-c1ccc(O)cc1 the Potency was “inactive”. In the case of O=C1Nc2ccc(I)cc2/C1=C/c1cc(Br)c(O)c(Br)c1, the “activation (PDE inhibition)” value is reported as -21.8% (inactive). CNc1cc(NS(=O)(=O)c2ccc(N)cc2)nc(NC)n1 was tested, and the “activation (PDE inhibition)” value was -0.91% (inactive). For N#C/C(=C\c1ccc(O)c(O)c1)C(=O)NCCCNC(=O)/C(C#N)=C/c1ccc(O)c(O)c1, the “activation (PDE inhibition)” value was -4.77% (inactive). For CCCn1c(=O)c2[nH]c(C3CCCC3)nc2n(CCC)c1=O, the Potency was 5.01 µM (active) and inactive. With O=c1oc(Cl)c(Cl)c2ccccc12 the “activation (PDE inhibition)” value was -12.7% (inactive). NCCCNCCCCNCCCN was tested, and the Potency was “inactive”. In the case of CCN1C(=O)C=CC1=O, the “activation (PDE inhibition)” value is reported as -1.23% (inactive). In the case of CCCCCCN(CCCCCC)C(=O)Cc1c(-c2ccc(F)cc2)[nH]c2ccccc12, the “activation (PDE inhibition)” value is reported as 19.3% (inactive). In the case of OC1(c2ccc(Cl)cc2)CCN(Cc2c[nH]c3ccccc23)CC1, the Potency is reported as “inactive”. With CC[N+](CC)(CC)CC(=O)Nc1c(C)cccc1C the “activation (PDE inhibition)” value was -11.4% (inactive). With N#Cc1cc2nc(O)c(O)nc2cc1[N+](=O)[O-] the “activation (PDE inhibition)” value was -2.44% (inactive). O=C(O)Cc1c[nH]c2ccc(O)cc12 was tested, and the “activation (PDE inhibition)” value was -12.1% (inactive). For O=C(O)c1cc2cc(F)ccc2[nH]1, the “activation (PDE inhibition)” value was 13.2% (inactive). In the case of CCCCCCCCCCCCCCC[C@H](O)[C@H](N)CO, the “activation (PDE inhibition)” value is reported as 3.92% (inactive). NC(N)=NC(N)=Nc1ccccc1 was tested, and the Potency was “inactive”. For COc1ccccc1N1CCN(CCN(C(=O)c2ccc(F)cc2)c2ccccn2)CC1, the “activation (PDE inhibition)” value was 5.12% (inactive). For CCCCCCC/C=C\CCCCCCCCC(=O)O, the “activation (PDE inhibition)” value was 2.13% (inactive). For O=C(O)c1cc(=O)cc(C(=O)O)[nH]1, the “activation (PDE inhibition)” value was -4.38% (inactive). O=S(=O)(c1cccc2c(Cl)cccc12)N1CCCNCC1 was tested, and the “activation (PDE inhibition)” value was -0.448% (inactive). Cn1c(=O)c2[nH]c(-c3ccc(S(=O)(=O)O)cc3)nc2n(C)c1=O was tested, and the “activation (PDE inhibition)” value was 3.08% (inactive). Cc1nc(N=Nc2ccc(S(=O)(=O)O)cc2S(=O)(=O)O)c(COP(=O)(O)O)c(C=O)c1O was tested, and the Potency was “inactive”. In the case of NS(=O)(=O)c1cccc2c1c([N+](=O)[O-])cc1nc(O)c(O)nc12, the Potency is reported as “inactive”. O=C(O)C1CCNCC1 was tested, and the “activation (PDE inhibition)” value was -5.96% (inactive). For CC(=O)N[C@@H](Cc1c[nH]c2ccccc12)C(=O)OCc1cc(C(F)(F)F)cc(C(F)(F)F)c1, the Potency was “inactive”. In the case of C/C(=C\c1ccc(C(=O)O)cc1)c1ccc2c(c1)C(C)(C)CCC2(C)C, the “activation (PDE inhibition)” value is reported as -16.8% (inactive). For C=CCn1c(=O)c2c(nc(-c3ccc(S(=O)(=O)O)cc3)n2C)n(C)c1=O, the “activation (PDE inhibition)” value was -1.43% (inactive). CCCn1c(=O)c2[nH]c(-c3ccc(S(=O)(=O)O)cc3)nc2n(CCC)c1=O was tested, and the “activation (PDE inhibition)” value was -6.09% (inactive). For CCCCCCCCCCCCCCSCC(=O)O, the “activation (PDE inhibition)” value was -6.05% (inactive). For NOCC(=O)O, the “activation (PDE inhibition)” value was -30.3% (inactive). With C[C@H](NC(=O)/C(C#N)=C/c1ccc(O)c(O)c1)c1ccccc1 the “activation (PDE inhibition)” value was -19.3% (inactive). O=c1onc2cnc3ccccc3n12 was tested, and the Potency was “inactive”. For N=C(N)c1ccc(N)cc1, the “activation (PDE inhibition)” value was -9.2% (inactive).

The molecules below were run against Guanine nucleotide-binding protein G(i) subunit alpha-1 (Homo sapiens) (UniProt P63096) (assay: qHTS Assay for Inhibitors of RGS12 GoLoco Motif Activity (Green Fluorophore) (AID 879; active means well fitted curve in the direction sought with a large enough effect;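 further: 0% = labeled peptide with Gαi1 and full inhibition = labeled peptide alone without protein; negative values mean loss of peptide binding seen as reduced polarization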)). Details: Galphai1/FITC-RGS12 GoLoco peptide, fluorescence polarization; series mostly up to 57.1 µM; activity, negative = inhibition: at the top concentration.
Sequence of Guanine nucleotide-binding protein G(i) subunit alpha-1 (Homo sapiens) (P63096 whole entry, looked up): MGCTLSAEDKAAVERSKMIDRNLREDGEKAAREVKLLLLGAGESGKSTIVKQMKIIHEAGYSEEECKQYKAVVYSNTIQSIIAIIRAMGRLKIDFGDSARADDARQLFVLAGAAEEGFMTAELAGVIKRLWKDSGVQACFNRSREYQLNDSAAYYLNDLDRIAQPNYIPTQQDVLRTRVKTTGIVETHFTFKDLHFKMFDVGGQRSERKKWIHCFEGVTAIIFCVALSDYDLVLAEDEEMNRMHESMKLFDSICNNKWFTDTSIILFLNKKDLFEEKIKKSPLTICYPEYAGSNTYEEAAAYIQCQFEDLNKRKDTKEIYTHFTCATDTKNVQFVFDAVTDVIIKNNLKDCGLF
Procedure, shortened: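 A drop in FITC polarization marked displacement of the FITC-tagged RGS12 GoLoco peptide (10 nM) from Gαi1 (50 nM). Compounds were incubated 10 min at room temperature in Tris pH 7.5 buffer containing 150 mM NaCl, 0.1 mM GDP and 0.05% NP40; unlabeled peptide titration served as control.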
In the case of CCCCCCCC/C=C\CCCCCCCC(=O)NCCc1ccc(O)c(O)c1, the “activity, negative = inhibition” value is reported as -13.7% (inactive). For Nc1nc2ccc(Cl)cc2c2nc(-c3ccco3)nn12, the “activity, negative = inhibition” value was -19.4% (inactive). With COc1cc(CNC(=O)CCCCCCC(C)C)ccc1O the “activity, negative = inhibition” value was 4.6% (inactive). For CCCc1c(-c2ccc(O)cc2)nn(-c2ccc(O)cc2)c1-c1ccc(O)cc1, the “activity, negative = inhibition” value was -21.8% (inactive). O=C1Nc2ccc(I)cc2/C1=C/c1cc(Br)c(O)c(Br)c1 was tested, and the “activity, negative = inhibition” value was 140% (inactive). For CNc1cc(NS(=O)(=O)c2ccc(N)cc2)nc(NC)n1, the “activity, negative = inhibition” value was -16.3% (inactive). With N#C/C(=C\c1ccc(O)c(O)c1)C(=O)NCCCNC(=O)/C(C#N)=C/c1ccc(O)c(O)c1 the “activity, negative = inhibition” value was 6.47% (inactive). With CCCn1c(=O)c2[nH]c(C3CCCC3)nc2n(CCC)c1=O the “activity, negative = inhibition” value was 9.88% (inactive). O=c1oc(Cl)c(Cl)c2ccccc12 was tested, and the “activity, negative = inhibition” value was 2.73% (inactive). For NCCCNCCCCNCCCN, the “activity, negative = inhibition” value was -9.18% (inactive). In the case of CCN1C(=O)C=CC1=O, the “activity, negative = inhibition” value is reported as 3.18% (inactive). In the case of CCCCCCN(CCCCCC)C(=O)Cc1c(-c2ccc(F)cc2)[nH]c2ccccc12, the “activity, negative = inhibition” value is reported as -11.6% (inactive). In the case of OC1(c2ccc(Cl)cc2)CCN(Cc2c[nH]c3ccccc23)CC1, the “activity, negative = inhibition” value is reported as 2.28% (inactive). With CC[N+](CC)(CC)CC(=O)Nc1c(C)cccc1C the “activity, negative = inhibition” value was -4.04% (inactive). N#Cc1cc2nc(O)c(O)nc2cc1[N+](=O)[O-] was tested, and the “activity, negative = inhibition” value was -16.3% (inactive). O=C(O)Cc1c[nH]c2ccc(O)cc12 was tested, and the “activity, negative = inhibition” value was -11.6% (inactive). With O=C(O)c1cc2cc(F)ccc2[nH]1 the “activity, negative = inhibition” value was 7.52% (inactive). In the case of CCCCCCCCCCCCCCC[C@H](O)[C@H](N)CO, the “activity, negative = inhibition” value is reported as 4.54% (inactive). For NC(N)=NC(N)=Nc1ccccc1, the “activity, negative = inhibition” value was -11.4% (inactive). COc1ccccc1N1CCN(CCN(C(=O)c2ccc(F)cc2)c2ccccn2)CC1 was tested, and the “activity, negative = inhibition” value was -21.4% (inactive). CCCCCCC/C=C\CCCCCCCCC(=O)O was tested, and the “activity, negative = inhibition” value was -6.46% (inactive). For O=C(O)c1cc(=O)cc(C(=O)O)[nH]1, the “activity, negative = inhibition” value was -8.52% (inactive). O=S(=O)(c1cccc2c(Cl)cccc12)N1CCCNCC1 was tested, and the “activity, negative = inhibition” value was -1.98% (inactive). Cn1c(=O)c2[nH]c(-c3ccc(S(=O)(=O)O)cc3)nc2n(C)c1=O was tested, and the “activity, negative = inhibition” value was -21.5% (inactive). With Cc1nc(N=Nc2ccc(S(=O)(=O)O)cc2S(=O)(=O)O)c(COP(=O)(O)O)c(C=O)c1O the “activity, negative = inhibition” value was -14.3% (inactive). For NS(=O)(=O)c1cccc2c1c([N+](=O)[O-])cc1nc(O)c(O)nc12, the “activity, negative = inhibition” value was -18.4% (inactive). O=C(O)C1CCNCC1 was tested, and the “activity, negative = inhibition” value was -24.7% (inactive). For CC(=O)N[C@@H](Cc1c[nH]c2ccccc12)C(=O)OCc1cc(C(F)(F)F)cc(C(F)(F)F)c1, the “activity, negative = inhibition” value was 11.1% (inactive). In the case of C/C(=C\c1ccc(C(=O)O)cc1)c1ccc2c(c1)C(C)(C)CCC2(C)C, the “activity, negative = inhibition” value is reported as -19.7% (inactive). For C=CCn1c(=O)c2c(nc(-c3ccc(S(=O)(=O)O)cc3)n2C)n(C)c1=O, the “activity, negative = inhibition” value was 11.2% (inactive). In the case of CCCn1c(=O)c2[nH]c(-c3ccc(S(=O)(=O)O)cc3)nc2n(CCC)c1=O, the “activity, negative = inhibition” value is reported as -24.1% (inactive). CCCCCCCCCCCCCCSCC(=O)O was tested, and the “activity, negative = inhibition” value was -20.6% (inactive). In the case of NOCC(=O)O, the “activity, negative = inhibition” value is reported as -13.6% (inactive). For C[C@H](NC(=O)/C(C#N)=C/c1ccc(O)c(O)c1)c1ccccc1, the “activity, negative = inhibition” value was 56.6% (inactive). O=c1onc2cnc3ccccc3n12 was tested, and the “activity, negative = inhibition” value was -13.4% (inactive). In the case of N=C(N)c1ccc(N)cc1, the “activity, negative = inhibition” value is reported as 0.388% (inactive).
